PubChem BioAssay
“And” between values parts separate entries of the source, which are not always exact repeats. Equal entries are not always repeated. The source made the active and inactive calls. Cut-off read from the data, not from the text of the source, unless noted: active = parasite load remaining mostly below about 12% (no sharp cut-off); inactive = mostly above about 10%.

Tests used:
[1] = suppressors of polyQ aggregation in yeast, 75Q-TubU reporter (AID 1593); settings: Yeast 75Q polyglutamine aggregation reporter
[2] = inhibitors of mitochondrial cytochrome c release, biochemical, purified mitochondria (AID 1603); settings: stronger effect = lower value;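 note: mouse liver mitochondria challenged with calcium chloride; signal normalized to the plate average as 100%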
[3] = inhibitors of polyQ protein aggregation (AID 1604); settings: polyglutamine-induced protein aggregation inhibition assay; stronger effect = higher value; tested at 2.5 µM
[4] = liver-stage malaria parasite growth inhibition, primary screen, cell-based, HepG2, luciferase luminescence, HepG2 viability (AID 624349);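 note: 100% = mean of DMSO negative control wells on the same plate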; settings: P. berghei liver stage in HepG2, luciferase luminescence, concentration not given here; parasite load remaining: stronger effect = lower value; viability: measured here: HepG2 viability without parasites
[5] = stimulators of nuclear beta-catenin in C2C12, primary screen, imaging, WNT3A-conditioned medium, mouse C2C12, NPC library (AID 1117326; in the data active = nuclear beta-catenin stimulation mostly above about 4.2%, no sharp cut-off; inactive = mostly below about 10%); settings: stronger effect = higher value
[6] = stimulators of insulin release from INS-1E, primary screen, cell-based, 5 mM glucose, NPC library (AID 1117329;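 active = compound raises insulin release from rat beta cells at 5 mM glucose, no numeric limit stated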); settings: rat INS-1E insulin secretion, at 10 µM, stronger effect = higher value
[7] = growth inhibition of GSK3B-pretreated HCT116 cells – cell-based, CellTiter-Glo, 0.2 to 20 µM (AID 1117336;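 active = compounds lowering colon cancer cell viability after pretreatment blocking the GSK3B kinase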); settings: HCT116 viability after GSK3B inhibitor, at 20 µM, stronger effect = higher value
[8] = inhibition of endothelial tube formation, primary screen, imaging, VEGF stimulated, CD31 staining, tube area, NPC library (AID 1117340;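 active = compound that reduces growth-factor-driven endothelial tube area in a mixed cell culture, no cutoff stated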); settings: VEGF-stimulated ADSC/ECFC co-culture, at 10 µM, stronger effect = higher value
[9] = glucagon-like peptide 1 release enhancers, primary assay, NCI-H716 cell line, NPC library (AID 1117341;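 active = compound raises GLP1 secretion from the human gut endocrine cells, with no numeric limit stated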); settings: NCI-H716 cells, at 10 µM, stronger effect = higher value
[10] = HCT116 colon cancer cell growth inhibition, primary screen, CellTiter-Glo luminescence, NPC library (AID 1117342;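 active = compounds that lower survival of HCT116 colon cancer cells in the luminescence readout, no numeric limit stated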); settings: at 20 µM (top of the series)
[11] = CellTiter-Glo luminescent readout of SW480 viability loss, NPC library primary (AID 1117343;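 active = compounds that lower viability of the colon cancer cells in the luminescence readout, with no numeric limit stated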); settings: CellTiter-Glo luminescence; at 20 µM (top of the series)
[12] = decreased DLD-1 cellular survival, CellTiter-Glo luminescent readout, NPC compound collection, primary HTS (AID 1117346;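 active = compounds that lower survival of DLD-1 colon cancer cells in the luminescence readout, no cutoff given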); settings: DLD-1 viability, CellTiter-Glo luminescence; at 20 µM (top of the series)
[13] = molecular target: 6-phosphogluconate dehydrogenase, decarboxylating (Homo sapiens) (UniProt P52209); assay: 6PGD enzyme inhibitors, primary screen, biochemical, human, recombinant enzyme, NADPH absorbance (AID 1159550;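 active = at least 20% inhibition of 6-phosphogluconate dehydrogenase activity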); settings: recombinant 6PGD, NADPH absorbance 341 nm; at 10 µM; stronger effect = higher value
[14] = differential killing of epithelial or mesenchymal cells, primary screen, imaging, PC-3E GFP, TEM4-18 mCherry, co-culture (AID 1345086;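 active = compounds killing one labelled cell type while sparing the other, by normalised counts and ratio limits, not self-fluorescent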;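 for all read-outs here: cells exposed to compound for 72 h before imaging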;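 for red/green cell ratio (normalised): normalised mesenchymal count divided by normalised epithelial count so high means epithelial killing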); settings: imaging cell counts, at 1 µM; for red/green cell ratio (normalised): actives lie on both sides
[15] = system: Aerobactin synthetase IucA (Klebsiella pneumoniae hvKP1); assay: Biochemical IucA enzyme inhibition primary screen of the Spectrum library (AID 1346200; call rule not given here;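 note: 100% = wells without compound and 0% = wells lacking enzyme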); settings: malachite green pyrophosphate, A620, at 8 µM, stronger effect = lower value
[16] = sensitizers of A549 cells to miR-34 induction, primary screen, imaging, A549 dox-inducible miR-34, nuclei and caspase counts (AID 1347080;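 active = compounds whose cell count with miR-34 switched on is under 0.7 times the count with it off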); settings: A549 miR-34 inducible, Hoechst nuclei count, 48 h
[17] = molecular target: NAD(+) hydrolase SARM1 (Homo sapiens) (UniProt Q6SZW1); assay: SARM1 TIR NADase inhibitors, cell lysate, NAD-Glo luminescence (AID 1508614;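 active = compound whose remaining NAD level is above about 45 nM, limit read from the data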;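 note: higher remaining NAD means stronger inhibition of SARM1 NADase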); settings: SAM-TIR HEK293T lysate NADase, at 1 µM, stronger effect = higher value
[18] = molecular target: Mitogen-activated protein kinase 7 (Homo sapiens) (UniProt Q13164); assay: ERK5 transactivation activators in reporter cells, primary screen, cell-based, HTS (AID 1508626;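 active = luciferase signal above three times the same-plate solvent-only control wells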;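 note: luciferase driven by Gal4-ERK5 fusion binding five Gal4 sites before minimal TATA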); settings: HeLa Gal4-ERK5 transactivation, 18 h, at 5 µM, stronger effect = higher value
[19] = survival rescue of mitochondrial mutant cells in low glucose, primary screen, MELAS cybrids, Rieske KO mouse fibroblasts, CellTiter-Glo (AID 1508586;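 active = mean z-score across replicates of 1.96 or higher in either the MELAS or the Rieske mutant cell line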;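 note: z relative to plate mean and SD of compound and empty wells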)
[20] = measured here: epithelial PC-3E GFP cell survival
[21] = measured here: mesenchymal TEM4-18 mCherry cell survival
[22] = measured here: relative caspase fold change +Dox/-Dox
[23] = measured here: total cells with miR-34 induction, stronger effect = lower value
[24] = measured here: total cells without miR-34 induction

Chain of 6-phosphogluconate dehydrogenase, decarboxylating (Homo sapiens) (P52209 whole entry, looked up): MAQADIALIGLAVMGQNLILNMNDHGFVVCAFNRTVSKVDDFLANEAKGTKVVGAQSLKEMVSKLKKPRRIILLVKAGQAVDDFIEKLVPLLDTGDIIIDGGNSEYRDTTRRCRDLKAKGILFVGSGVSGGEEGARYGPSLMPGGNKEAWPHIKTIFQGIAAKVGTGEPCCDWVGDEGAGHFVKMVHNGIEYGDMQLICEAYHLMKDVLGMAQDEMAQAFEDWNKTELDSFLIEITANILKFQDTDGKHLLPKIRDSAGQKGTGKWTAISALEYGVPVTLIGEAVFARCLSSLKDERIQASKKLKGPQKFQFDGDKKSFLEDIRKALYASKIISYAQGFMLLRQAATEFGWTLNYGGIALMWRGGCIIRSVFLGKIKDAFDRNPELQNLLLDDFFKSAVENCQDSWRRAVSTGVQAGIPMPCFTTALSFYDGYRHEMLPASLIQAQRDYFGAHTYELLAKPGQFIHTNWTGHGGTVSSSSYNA
Chain of NAD(+) hydrolase SARM1 (Homo sapiens) (Q6SZW1 whole entry, looked up, the tested form may be a part): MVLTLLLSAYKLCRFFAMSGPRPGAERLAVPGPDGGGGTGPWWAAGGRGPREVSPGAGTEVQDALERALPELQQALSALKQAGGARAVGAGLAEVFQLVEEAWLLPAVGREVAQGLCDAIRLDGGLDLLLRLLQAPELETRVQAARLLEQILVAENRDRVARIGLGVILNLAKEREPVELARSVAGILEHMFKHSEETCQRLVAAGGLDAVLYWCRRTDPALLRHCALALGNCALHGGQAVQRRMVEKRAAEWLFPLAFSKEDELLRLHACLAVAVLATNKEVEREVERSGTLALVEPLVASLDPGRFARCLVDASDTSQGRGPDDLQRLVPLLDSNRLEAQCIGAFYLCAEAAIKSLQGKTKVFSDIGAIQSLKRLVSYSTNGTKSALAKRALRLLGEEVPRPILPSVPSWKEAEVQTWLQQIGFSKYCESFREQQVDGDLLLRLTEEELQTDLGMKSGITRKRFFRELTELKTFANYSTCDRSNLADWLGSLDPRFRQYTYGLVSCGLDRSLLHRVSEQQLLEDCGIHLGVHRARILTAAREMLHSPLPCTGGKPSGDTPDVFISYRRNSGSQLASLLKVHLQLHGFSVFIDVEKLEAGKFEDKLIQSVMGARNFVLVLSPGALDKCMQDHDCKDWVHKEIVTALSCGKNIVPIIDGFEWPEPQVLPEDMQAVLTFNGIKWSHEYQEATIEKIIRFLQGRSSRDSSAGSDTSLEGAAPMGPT
Chain of Mitogen-activated protein kinase 7 (Homo sapiens) (Q13164 whole entry, looked up, the tested form may be a part): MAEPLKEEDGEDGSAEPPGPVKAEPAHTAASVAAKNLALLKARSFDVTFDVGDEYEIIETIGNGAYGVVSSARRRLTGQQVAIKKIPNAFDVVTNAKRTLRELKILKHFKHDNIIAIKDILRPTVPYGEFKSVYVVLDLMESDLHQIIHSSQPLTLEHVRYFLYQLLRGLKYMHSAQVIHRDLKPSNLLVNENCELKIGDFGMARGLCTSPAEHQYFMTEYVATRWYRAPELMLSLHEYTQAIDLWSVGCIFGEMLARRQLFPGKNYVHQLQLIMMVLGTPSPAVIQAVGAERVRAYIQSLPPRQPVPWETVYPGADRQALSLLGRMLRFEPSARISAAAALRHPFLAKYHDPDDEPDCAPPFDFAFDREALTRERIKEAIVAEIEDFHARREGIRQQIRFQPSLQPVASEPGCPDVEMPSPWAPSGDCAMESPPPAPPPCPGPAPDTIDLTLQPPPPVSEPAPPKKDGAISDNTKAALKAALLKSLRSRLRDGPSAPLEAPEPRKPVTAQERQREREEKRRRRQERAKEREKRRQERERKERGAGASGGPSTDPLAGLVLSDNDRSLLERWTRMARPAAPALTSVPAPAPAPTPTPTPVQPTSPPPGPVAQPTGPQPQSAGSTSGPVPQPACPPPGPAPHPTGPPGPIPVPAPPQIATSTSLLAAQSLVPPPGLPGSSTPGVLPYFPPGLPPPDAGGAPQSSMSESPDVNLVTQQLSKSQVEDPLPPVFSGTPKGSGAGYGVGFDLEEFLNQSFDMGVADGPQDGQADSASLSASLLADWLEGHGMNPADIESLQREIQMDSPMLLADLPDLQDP

## NCCc1cc(O)c(O)cc1O
[1]
  score: 1.88
[2]
  cytochrome c release ratio: 0.92
[3]
  inhibition of aggregation: 55.6%
[4]
  parasite load remaining: 70% (inactive) and 42.8% (inactive)
  viability: 70% and 87.6%
[5]; at 10 µM
  nuclear beta-catenin stimulation: 2.4% (inactive)
[5]; stimulation, at 2 µM
  nuclear beta-catenin stimulation: 2.4%
[6]
  insulin secretion stimulation: 1.2% (inactive)
[7]
  viability decrease: -22.3% (inactive)
[8]
  tube area decrease: 18.6% (inactive)
[9]
  GLP1 secretion stimulation: -8.1% (inactive)
[10]
  inhibition of viability: 15.3% (inactive)
[11]
  viability decrease (inhibition): 142% (active)
[12]
  viability decrease (inhibition): 78.2% (active)
[13]
  inhibition: 13% (inactive)
[14]
  red/green cell ratio (normalised): 1.14 (inactive)
[14]; [20]
  normalised cell number: 1.02
[14]; [21]
  normalised cell number: 1.17
[15]
  activity remaining: 78.8% (inactive)
[16]; stronger effect = lower value
  fold change: 0.838 (inactive)
[16]; [22]
  fold change: 0.786
[16]; [23]
  cell count: 10500
[16]; [24]
  cell count: 12600
[17]
  remaining NAD: 10 nM (inactive)
[18]
  luciferase signal: 156 AU (inactive)

## NC(=O)c1cc([N+](=O)[O-])cc([N+](=O)[O-])c1
[1]
  score: 1.47
[2]
  cytochrome c release ratio: 0.54
[3]
  inhibition of aggregation: 72.4%
[4]
  parasite load remaining: 66.1% (inactive) and 34.1% (inactive)
  viability: 71.7% and 90.1%
[5]; at 10 µM
  nuclear beta-catenin stimulation: -1.3% (inactive)
[5]; stimulation, at 2 µM
  nuclear beta-catenin stimulation: -1.6%
[6]
  insulin secretion stimulation: 0.7% (inactive)
[7]
  viability decrease: 30.5% (inactive)
[8]
  tube area decrease: -14.6% (inactive)
[9]
  GLP1 secretion stimulation: -0.8% (inactive)
[10]
  inhibition of viability: 37.6% (inactive)
[11]
  viability decrease (inhibition): 67.6% (active)
[12]
  viability decrease (inhibition): 6.7% (inactive)
[13]
  inhibition: 8.1% (inactive)
[14]
  red/green cell ratio (normalised): 0.97 (inactive)
[14]; [20]
  normalised cell number: 0.99
[14]; [21]
  normalised cell number: 0.96
[15]
  activity remaining: 116% (inactive)
[16]; stronger effect = lower value
  fold change: 0.831 (inactive)
[16]; [22]
  fold change: 2.03
[16]; [23]
  cell count: 10800
[16]; [24]
  cell count: 12900
[17]
  remaining NAD: 10 nM (inactive)
[18]
  luciferase signal: 40 AU (inactive)

## CC(=O)NC1CCSC1=O (stereo not drawn)
[4]
  parasite load remaining: 132% (inactive)
  viability: 109%
[5]; at 10 µM
  nuclear beta-catenin stimulation: 2.9% (inactive)
[5]; stimulation, at 2 µM
  nuclear beta-catenin stimulation: 3%
[6]
  insulin secretion stimulation: 0.7% (inactive)
[7]
  viability decrease: -1% (inactive)
[8]
  tube area decrease: 8% (inactive)
[9]
  GLP1 secretion stimulation: -0.5% (inactive)
[10]
  inhibition of viability: -4.73% (inactive)
[11]
  viability decrease (inhibition): 12.1% (inactive)
[12]
  viability decrease (inhibition): -3.7% (inactive)
[13]
  inhibition: 18.8% (inactive)
[14]
  red/green cell ratio (normalised): 0.96 (inactive)
[14]; [20]
  normalised cell number: 1.05
[14]; [21]
  normalised cell number: 1.02
[16]; stronger effect = lower value
  fold change: 0.927 (inactive)
[16]; [22]
  fold change: 0.928
[16]; [23]
  cell count: 7880
[16]; [24]
  cell count: 8510
[19]; MELAS cybrid survival, CellTiter-Glo 48 h, stronger effect = higher value
  z-score: -0.207 (inactive)
[19]; Rieske KO mouse fibroblast survival, CellTiter-Glo 72 h
  z-score: -0.982
[17]
  remaining NAD: 10 nM (inactive)
[18]
  luciferase signal: 52 AU (inactive)
